# PP1 inh: PP1-alpha phosphatase inhibitors, primary screen, counter-screen for PP5 inhibitor project, biochemical, fluorescence, OMFP substrate, single point; Serine/threonine-protein phosphatase PP1-alpha catalytic subunit (Homo sapiens), P62136; purified PP1alpha; inhibition, % at 6.7 µM; actives 0.9% (n = 320,000); AID 2235, 2010;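 active means inhibition above the mean inhibition of all tested compounds plus 3 SD, computed separately for each screening campaign, cut at about 15% in these data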
# PAFAH1B2 FP inh: PAFAH1B2 enzyme inhibitors, primary screen, biochemical, fluorescence polarization, human | Platelet-activating factor acetylhydrolase IB subunit alpha2 (Homo sapiens), P68402 | recombinant PAFAH1B2, FP-rhodamine activity probe | inhibition, % at 3.39 µM | actives 1.2% (n = 340,000) | AID 492953, 2010;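 active means inhibition above the mean of all tested compounds plus 3 SD, cut at about 24% in these data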
# Target sequence (P68402 whole entry, looked up): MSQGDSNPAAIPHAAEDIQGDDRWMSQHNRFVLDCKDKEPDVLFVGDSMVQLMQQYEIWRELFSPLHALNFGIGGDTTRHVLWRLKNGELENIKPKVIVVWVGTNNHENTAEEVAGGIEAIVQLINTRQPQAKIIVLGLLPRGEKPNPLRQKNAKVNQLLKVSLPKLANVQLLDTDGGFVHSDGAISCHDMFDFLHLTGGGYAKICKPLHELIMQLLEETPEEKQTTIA
# PP5 primary: PP5 phosphatase inhibitors, primary screen, biochemical, fluorescence; purified PP5c, OMFP substrate fluorescence; Serine/threonine-protein phosphatase 5 (Homo sapiens), P53041; actives 0.18% (n = 320,000); inhibition, % at 6.7 µM;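 active means inhibition above the campaign's mean inhibition across all tested compounds plus 3 SD, cut at about 9.5% in these data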
# PAFAH2 FP inh: PAFAH2 enzyme inhibitors, primary screen, biochemical, fluorescence polarization, human; recombinant PAFAH2, FP-rhodamine activity probe; Platelet-activating factor acetylhydrolase 2, cytoplasmic (Homo sapiens), Q99487; actives 0.99% (n = 340,000); AID 492956, 2010; inhibition, % at 3.39 µM;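 active means inhibition above the mean over all tested compounds plus 3 SD, cut at about 30% in these data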;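 further: inhibitors block probe labeling of enzyme so polarization drops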
# pPAFAH inh: pPAFAH enzyme inhibitors, primary screen, biochemical, fluorescence polarization, human; recombinant pPAFAH, FP-rhodamine probe fluorescence polarization; inhibition, % at 3.39 µM; actives 1.5% (n = 330,000); AID 463082, 2010;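 active means inhibition above the mean inhibition across the screen plus 3 SD, cut at about 25% in these data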;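 further: inhibitors block binding of the rhodamine activity-based probe so polarization drops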
# PAFAH1B3 inh: PAFAH1B3 enzyme inhibitors, primary screen, biochemical, fluorescence polarization, human | Platelet-activating factor acetylhydrolase IB subunit alpha1 (Homo sapiens), Q15102 | recombinant PAFAH1B3, FP-rhodamine probe | inhibition, % at 3.39 µM | actives 0.28% (n = 340,000);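 active means inhibition above the screen-wide average of all tested compounds plus 3 SD, cut at about 25% in these data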
# Target sequence (Q15102 whole entry, looked up): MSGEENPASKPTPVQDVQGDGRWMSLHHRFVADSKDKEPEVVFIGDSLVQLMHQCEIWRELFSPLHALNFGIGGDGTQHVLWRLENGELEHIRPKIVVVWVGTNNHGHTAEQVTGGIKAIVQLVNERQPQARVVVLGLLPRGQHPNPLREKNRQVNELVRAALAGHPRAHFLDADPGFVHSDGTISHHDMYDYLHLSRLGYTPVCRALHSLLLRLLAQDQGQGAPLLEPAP
# PP1 inh confirm: PP1 phosphatase inhibitors, confirmation, biochemical, fluorescence, OMFP substrate, triplicate; actives 52% (n = 1,900); inhibition, % at 6.7 µM; AID 2358, 2010; purified PP1alpha; shares compounds with PP1 inh;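 active means mean PP1 inhibition above a set limit taken from the earlier primary screen, cut at about 15% in these data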
# PP5 inh counter: PP5 phosphatase inhibition by PP1 hits, confirmation, counter-screen for PP1 inhibitor project, biochemical, fluorescence, triplicate; shares compounds with PP1 inh; actives 4% (n = 1,900); purified PP5c, OMFP fluorescence; inhibition, % at 6.7 µM;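 active means mean PP5 inhibition over triplicate wells above about 9.5% taken from the earlier PP1 screen, limit read from the data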
# A number is an active result; – = inactive; · = no result shown. A selection: hits, their analogues and other compounds. The true share with any hit is near 3.4%.
SMILES,PP1 inh,PAFAH1B2 FP inh,PP5 primary,PAFAH2 FP inh,pPAFAH inh,PAFAH1B3 inh,PP1 inh confirm,PP5 inh counter
O=C(C=Cc1cccs1)c1ccccc1,·,–,·,–,·,–,·,·
COc1cc2c3c(n(C)c(=O)c2cc1OC)-c1cc2c(cc1C3=O)OCO2,·,–,·,–,·,–,·,·
COc1ccc(/C=N/Nc2cc(C)nc(-n3nc(C)cc3C)n2)c(OC)c1,36.9,–,–,–,–,–,47.7,–
Cc1ccc(CNC(=O)c2ccc(N3CCC4(CC3)CC(c3cccc(Br)c3)=NO4)c(NC(=O)c3c(Cl)cccc3Cl)c2)cc1,21,–,–,–,–,–,–,–
Cc1ccc(C2CC(c3cccs3)=NN2C(=O)CSc2nc(=O)n3ccc(C)cc3n2)cc1 (stereo unspecified),22,–,–,–,–,–,16,–
COCCn1c(C)cc(C2=NNC(=Nc3ccccc3)SC2)c1C,–,–,–,–,–,–,·,·
CC1(OC(=O)c2ccco2)C(=O)C=C2C=C(c3ccsc3)OC=C2C1=O (stereo unspecified),18,·,–,·,50,·,–,–
CCOc1cc(/C=N/Nc2cc(C)nc(-n3nc(C)cc3C)n2)ccc1O,22.5,–,–,–,–,–,22.1,–
Cc1sc(N(C(=O)CCc2ccccc2)c2ccc(C(=O)O)cc2)nc1-c1ccccc1,20,34,–,–,25,–,15,–
CC(=O)c1ccc2c(c1)C1C=CCC1C(c1ccncc1)N2 (stereo unspecified),–,–,–,–,–,–,·,·
Cn1cc(C(=O)C(=O)N2CCc3ccccc32)c2ccccc21,–,–,–,–,–,–,·,·
Cc1ccc(/C(O)=C2/C(=O)C(=O)N(c3ccccn3)C2c2cccc([N+](=O)[O-])c2)cc1 (stereo unspecified),18.3,–,–,–,–,–,–,–
Cc1ccc(-n2nc(C(=O)N3CCOCC3)cc2-c2ccc(Cl)cc2)cc1,–,–,–,–,–,–,·,·
COc1ccc(C[C@H]2CN3C(=NC[C@@H]3Cc3ccc(O)cc3)N2C[C@H](C)NC(=O)c2ccc(C)c(Br)c2)cc1,18,–,–,–,–,–,–,–
Cc1ccccc1N(CC(=O)NCc1ccccc1)C(=O)CCC(=O)Nc1nccs1,–,–,–,–,–,–,·,·
Cc1cc(C(=O)CN2C(=O)C(=O)N(C3CCCC3)C2=O)c(C)n1CCc1ccc(F)cc1,17.6,–,–,–,–,–,–,–
COc1cccc(C(=O)Nc2cc(C)on2)c1OC,–,–,–,–,–,–,·,·
O=c1[nH]c(SCc2ccccc2Cl)nc2c1CCC2,–,–,–,–,–,–,·,·
COc1ccc(CCNC(=O)CCCN2C(=O)C(c3ccccc3)Oc3cccnc32)cc1OC (stereo unspecified),–,–,–,–,–,–,·,·
O=C(C1CCN(CCc2ccccc2)CC1)N1CCOCC1,·,–,·,–,·,–,·,·
Cc1ccc(C)c(NC(=O)Cn2nc(-c3ccccc3)nc2-c2ccccc2)c1,20,–,–,–,–,–,24,–
O=C(NCCc1ccccc1)/C(=C\c1ccc([N+](=O)[O-])cc1)NC(=O)c1ccc(Br)cc1,18.2,–,–,–,–,–,21.8,–
Cc1ccc(CNC(=O)c2ccc(N3CCC4(CC3)CC(c3cccc(Br)c3)=NO4)c(NC(=O)c3ccc(Br)cc3)c2)cc1,·,–,·,–,–,–,·,·
O=C(NC(C(=O)N/N=C/c1cc([N+](=O)[O-])ccc1O)c1n[nH]c(=O)c2ccccc12)c1ccccc1 (stereo unspecified),27,–,–,–,–,–,18,–
O=C(/C=C/c1ccco1)NC(=S)Nc1cc(-c2nc3ccccc3s2)ccc1Cl,–,–,–,–,–,–,·,·
SMILES,PP1 inh,PAFAH1B2 FP inh,PP5 primary,PAFAH2 FP inh,pPAFAH inh,PAFAH1B3 inh,PP1 inh confirm,PP5 inh counter
C=CCOC(=O)C1=C(C)NC(SCC(=O)Nc2nccs2)=C(C#N)C1c1ccc(Cl)cc1 (stereo unspecified),23,–,–,–,–,–,–,–
COc1ccc(C(=O)Nc2ccc(N3CCCC3)cc2)cc1,29,–,–,–,–,–,–,–
Cc1ccc(NC(=O)C2C3CCC(O3)C2C(=O)O)cc1Cl (stereo unspecified),75,–,75,–,–,–,–,25
Oc1c(CN2CCN(c3ccccn3)CC2)cc(Cl)c2cccnc12,26,–,–,–,–,–,30,–
CCn1c(SCC(=O)c2c(N)n(C3CC3)c(=O)[nH]c2=O)nc2cc(S(N)(=O)=O)ccc21,–,–,–,–,–,–,·,·
COc1cc(/C=N/NC(=O)c2ccccc2O)ccc1OCC(=O)Nc1ccccc1,18.3,–,–,–,–,–,15.6,–
CCCCCCCCCCOC(=O)Cn1c(COc2ccccc2OC)[n+](C)c2ccccc21,34,–,–,–,–,–,–,–
C[C@@H]1C[C@H]2[C@@H]3CCC4=CC(=O)C=C[C@]4(C)[C@@]3(Cl)[C@@H](O)C[C@]2(C)[C@@]1(OC(=O)c1ccco1)C(=O)CCl,23,–,–,–,–,–,27,–
CN1N=C(C(=O)Nc2ccc3c(c2)CCC3)CCC1=O,–,–,–,–,–,–,·,·
COCC(=O)Nc1ccc2c(c1)OCC(=O)N2Cc1ccccc1F,–,–,–,–,–,–,·,·
COC(=O)c1cccc2c(C(=O)O)cc(-c3ccccc3)nc12,·,–,·,–,·,–,·,·
O=C(N/N=C/c1cccc([N+](=O)[O-])c1)c1cc(-c2ccc3c(c2)OCO3)n[nH]1,20,–,–,–,–,–,25,–
Cc1cc2oc(=O)cc(-c3cc4ccccc4o3)c2cc1O,23.8,–,–,–,–,–,21.4,–
O=C(Nc1nc(-c2ccccn2)cs1)c1ccc(Cl)s1,31,–,–,–,–,–,29,–
O=C(Cc1cccc2ccccc12)N/N=C/c1ccc2cccc(O)c2n1,24.6,–,–,–,–,–,21.0,–
CC(=O)Nc1ccc(C2NC(=O)CCC2[N+](=O)[O-])cc1 (stereo unspecified),–,–,–,–,–,–,·,·
O=C(COC(=O)c1cc[n+]([O-])cc1)Nc1ccccc1Cl,–,–,–,–,–,–,·,·
